Results published in PubChem BioAssay AID1694 (National Center for Advancing Translational Sciences (NCATS), 2009).
Results filed as inconclusive are left out. Activity calls are given as the source filed them. Calls follow the shape of the dose curve; as a rule, active = well fitted curve in the direction sought with a large enough effect; inconclusive = small, poorly fitted or top-dose-only effect, or another doubt; inactive = no such curve, though single readings can be large or run the other way.

Test: Confirmation Concentration-Response Assay for Inhibitors of Tau Fibril Formation, Total Fluorescence Counterscreen for Fluorescence Polarization
Conditions: Alexa594-tau K18 total fluorescence counterscreen, interference, tau K18 with P301L mutation; series mostly up to 100 µM; fluorescence change, negative = quenching: at the top concentration
Description: NIH Molecular Libraries Probe Production Network [MLPCN] NIH Chemical Genomics Center [NCGC] MLPCN Grant: X01 MH083262-01 Assay Provider: Carlo Ballatore, University of Pennsylvania NCGC Assay Overview: The microtubule-associated protein tau is an abundant protein in the axons of neurons that stabilizes microtubules. With its ability to modulate microtubule dynamics, tau contributes directly or indirectly, to key structural and regulatory cellular functions. Particularly important is the influence tau exerts on axonal transport, which allows signaling molecules, trophic factors and other essential cellular constituents to travel along the axons. Under pathological conditions, tau becomes sequestered into insoluble aggregates called neurofibrillary tangles. This phenomenon is believed to have pathological consequences by promoting axonal transport deficits that ultimately lead to synaptic dysfunction and neuronal loss. To identify inhibitors of tau aggregation, a heparin-induced tau fibril formation assay was used that employed a recombinantly expressed fragment of tau, K18 (Q242-E372), bearing a P301L mutation (Gustke et al. 1994; Hong et al. 1998). […] Total fluorescence (555 nm excitation and 632 nm emission) was measured to identify fluorescent or absorbent compounds at this wavelength. Such compounds may be artifacts that interfere with the Alexa 594 Tau fluorescence polarization assay. Gustke, N., B. Trinczek, et al. (1994). "Domains of tau protein and interactions with microtubules." Biochemistry 33(32): 9511-22. Hong, M., V. Zhukareva, et al. (1998). "Mutation-specific functional impairments in distinct tau isoforms of hereditary FTDP-17." Science 282(5395): 1914-7. Li, W. and V. M. Lee (2006). "Characterization of two VQIXXK motifs for tau fibrillization in vitro." Biochemistry 45(51): 15692-701. von Bergen, M., S. Barghorn, et al. (2001). "Mutations of tau protein in frontotemporal dementia promote aggregation of paired helical filaments by enhancing local beta-structure." J Biol Chem 276(51): 48165-74.
For screening, 2 uL/well human K18 P301L (15 uM unlabeled and 0.24 uM Alexa 594-labeled tau final concentrations) in reagent buffer (100 mM sodium acetate pH 7) was dispensed into black solid 1536-well plates (Grenier) using a solenoid-based dispenser. Following transfer of 23 nL compound or DMSO vehicle by a pin tool, 2 uL/well heparin (20 uM final concentration) in reagent buffer was added and the plate centrifuged 15 s at 1000 RPM. Plates were incubated 6 hr at 37 C and then 1 uL/well ThT (30 uM final concentration) was added. After a 1 hr ambient incubation, the plates were read by an Envision (Perkin Elmer) to monitor Alexa 594 FP (555 nm excitation and 632 nm emission). Keywords: NIH Roadmap, MLPCN, MLI, MLSMR, NCGC, qHTS, tau, tauopathies, Alzheimer's disease, fibril, neurodegeneration, aggregation

Row | Compound | fluorescence change, negative = quenching | Potency
1 | Cc1ccc(NC(=O)c2c(NC(=O)Cc3ccccc3)sc3c2CCCC3)cc1 | -4.68% [at 57.1 µM] (inactive) | –
2 | O=C(Cc1ccccc1)Nc1sc2c(c1C(=O)Nc1ccc(Cl)cc1)CCCC2 | – | inactive
3 | COc1ccc(NC(=O)c2c(NC(=O)Cc3ccccc3)sc3c2CCCC3)cc1 | -7.74% [at 57.1 µM] (inactive) | –
4 | Nc1scc2c(C(=O)N3CCOCC3)nn(-c3ccccc3)c(=O)c12 | -0.72% [at 57.1 µM] (inactive) | –
5 | COc1ccc2c(c1)c(CC(=O)Nc1ccc(C(C)=O)cc1)c(C)n2C(=O)c1ccc(Cl)cc1 | -12.3% (inactive) | –
6 | COC(=O)c1c(NC(=O)C(C)(C)C)sc2c1C(C(=O)OC)CC2 (stereo not given) | -17% (inactive) | –
7 | CCOC(=O)N1CCN(C(=O)CN2C(=O)/C(=C\c3cccc(OC)c3)SC2=S)CC1 | -16.9% [at 57.1 µM] (inactive) | –
8 | Cc1ccc(N2C(=O)SC(Cc3ccccc3)C2=O)cc1 (stereo not given) | 14.2% (inactive) | –
9 | Cc1cccc(NC(=O)c2c(NC(=O)c3ccccc3)sc3c2CCCC3)c1 | -10.3% [at 57.1 µM] (inactive) | –
10 | Cc1ccc(C(=O)Nc2nc(=O)n(C(=O)CC(C)C)s2)cc1 | 2.86% (inactive) | –
11 | COc1cccc(/C=C2/SC(=S)N(CC(=O)Nc3nccs3)C2=O)c1 | -19.7% [at 57.1 µM] (inactive) | –
12 | Nc1cc(-c2ccncc2)c[nH]c1=O | 0.824% (inactive) | –
13 | Cc1ccc(NCc2cc3cc4c(cc3n(CC(=O)Nc3ccc(C)cc3)c2=O)OCCO4)cc1 | -9.33% (inactive) | –
14 | Cc1ccc(N(C)S(=O)(=O)c2nnc(NC(=O)C3CCCCC3)s2)cc1 | 4.56% (inactive) | –
15 | O=C(O)CC1S/C(=N/N=C/c2ccc(-c3ccc(Cl)cc3[N+](=O)[O-])o2)NC1=O (stereo not given) | 3.16% (inactive) | –
16 | O=C(Nc1sc2c(c1C(=O)Nc1cccc(Cl)c1)CCCC2)c1cccs1 | -14.5% [at 57.1 µM] (inactive) | –
17 | CCOC(=O)c1nn(-c2ccccc2)c(=O)c2c(N)scc12 | – | inactive
18 | CC1CCc2c(sc(NC(=O)Cc3ccccc3)c2C(=O)Nc2ccc(Cl)cc2)C1 (stereo not given) | -0.241% [at 57.1 µM] (inactive) | –
19 | CCOC(=O)c1nn(-c2ccccc2)c(=O)c2c(NC(=O)c3ccccc3)scc12 | 0.942% [at 57.1 µM] (inactive) | –
20 | CN(C)S(=O)(=O)c1cccc(N=C2NN=C(c3ccccc3)CS2)c1 | -15.9% (inactive) | –

Row | Compound | fluorescence change, negative = quenching | Potency
21 | CCOC(=O)c1ccc(-n2nc(C(=O)OCC)c3csc(N)c3c2=O)cc1 | -11.1% [at 57.1 µM] (inactive) | –
22 | O=C(Cc1ccccc1)Nc1sc2c(c1C(=O)Nc1ccc(Cl)cc1)CCOC2 | -16.6% [at 57.1 µM] (inactive) | –
23 | CCN(CC)C(=O)c1nn(-c2ccc(OC)cc2)c(=O)c2c(N)scc12 | -20.1% [at 57.1 µM] (inactive) | –
24 | CCOC(=O)c1c(N)sc2c1CCOC2 | 17.4% [at 57.1 µM] (inactive) | –
25 | Cc1[nH]c(=O)c(C#N)cc1-c1ccncc1 | 2.45% (inactive) | –
26 | CN(c1ccccc1)S(=O)(=O)c1nnc(NC(=O)C2CCCCC2)s1 | -17.2% (inactive) | –
27 | COC(=O)C1CCc2sc(NC(=O)Cc3ccccc3)c(C(=O)Nc3ccc(Cl)cc3)c21 (stereo not given) | -9.79% [at 57.1 µM] (inactive) | –
28 | CC(C)(C)c1ccc(NC(=O)N2CCN(c3ccc([N+](=O)[O-])cn3)CC2)cc1 | -1.23% (inactive) | –
29 | CC(C)C(C)NC(=O)CSc1nc2scc(-c3ccco3)c2c(=O)n1-c1ccccc1 (stereo not given) | 24.5% (inactive) | –
30 | CN(C(=S)Nc1cccnc1)c1ccc(O)cc1 | 5.46% (inactive) | –
31 | CCN(c1ccccc1)S(=O)(=O)c1nnc(NC(=O)C(C)(C)C)s1 | -3.33% (inactive) | –
32 | O=C(Nc1nc2ccc(S(=O)(=O)N3CCCC3)cc2s1)c1ccc(F)cc1 | -1.76% (inactive) | –
33 | CCOC(=O)c1nn(-c2cccc(C(F)(F)F)c2)c(=O)c2c(N)scc12 | – | 1.58 µM [quencher] (active)
34 | N#Cc1cccc(NC(=O)c2ccc3c(c2)N(Cc2cccc(Cl)c2)C(=O)c2ccccc2S3(=O)=O)c1 | -2.79% (inactive) | –
35 | COc1ccc(NC(=O)Cn2cc(S(=O)(=O)N3CCN(c4ccccc4F)CC3)c3ccccc3c2=O)cc1Cl | -2.65% (inactive) | –
36 | CN(c1ccccc1)S(=O)(=O)c1nnc(NC(=O)COc2ccccc2)s1 | -11.1% (inactive) | –
37 | COc1ccc(OC)c(NC(=O)c2c(NCc3cccs3)sc3c2CCCC3)c1 | -28.3% [at 57.1 µM] (inactive) | –
38 | Cc1cc2c(N)cccc2nn1 | 29.3% (inactive) | –
39 | COc1ccc(NC(=O)C2CCN(S(=O)(=O)c3c(C)noc3/C=C/c3cccs3)CC2)cc1Cl | -12.3% (inactive) | –
40 | COc1cccc(/C=C2/SC(=S)N(CC(=O)Nc3nnc(C)s3)C2=O)c1 | -9.01% [at 57.1 µM] (inactive) | –
